In this assay the test system is HL-60(TB) leukemia. Briefly: NCI-60 one-dose screen, 48 h (100 = growth as untreated, 0 = no growth, -100 = all killed). To be noted: 10 µM unless noted.

SMILES strings stand for the structures. Several values for one entry are separate records, joined by “and”; a condition that tells them apart may be missing. Identical values can stand only once. Compounds without any hit were thinned out: in the full panel of roughly 83,000, 20% have a hit.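 The endpoint reported here, percent growth, reads 100 for growth as untreated, 0 for no net growth and -100 for all cells dead.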 Activity calls are given as the source filed them. The calls were made as follows: active = growth percent below 10; inactive = the rest.

As to `CC[C@@]1(O)C(=O)OCc2c1cc1n(c2=O)Cc2c-1nc1ccccc1c2/C=N/OC(C)(C)C`, the growth is -29% (active).

As for `CCOc1ccc2nc3ccc(Cl)cc3nc2c1`, the growth was 63.7% (inactive).

Take `COc1cc(C2=NN(C=O)C(c3cccc(Nc4ccnc5cc(C(F)(F)F)ccc45)c3)C2)cc(OC)c1OC` (configuration not stated): the growth was 8.02% (active).

Regarding `Fc1ccc(-c2nn(-c3ccccc3)cc2-c2nc3ccccc3o2)cc1`, the growth is 77.3% (inactive).

For `CC(C)(C)n1cc(-c2ccnc(NCCCNS(=O)(=O)c3ccccc3)c2)c(-c2ccccc2)n1`, the growth is 38.5% (inactive).

As to `CC(=O)/C(=C/c1ccc(-c2ccccc2)cc1)C(=O)c1ccccc1`, the growth was 56.3% (inactive).

With `OC(COc1ccccc1Cl)COc1ccccc1Cl`, the growth is 94.3% (inactive).

For the compound `COc1cc2nc(-c3ccc(C(F)(F)F)cc3)cc(OCCCN3CCC(O)CC3)c2cc1OC`, the growth was 27.3% (inactive).

As for `O=C(Nc1ccccc1)Nc1cccc(Oc2nnc(Cl)c3ccccc23)c1`, the growth is 12.1% (inactive).

Regarding `OCCSc1ccc(Cl)cc1`, the growth is 131% (inactive) and 90.3% (inactive).

`CC(=O)C1=C(O)C=C2Oc3c(C(=O)/C=C/c4c(Cl)cccc4Cl)c(O)c(C)c(O)c3[C@]2(C)C1=O`: the growth was -39.3% (active).

With `COc1ccc(/C=C/C(=O)c2cc(O)ccc2O)cc1`, the growth was 3.32% (active).

Take `CCCCCCCCCCCCCCCCNC(=S)N/N=C/c1ccc(O)cc1O`: the growth is 49.9% (inactive).

Turning to `NNC(=O)Nc1ccccc1`, the growth is 102% (inactive).

With `COc1cc(C2CC(c3cccc(Br)c3)=NN2C(C)=O)cc(OC)c1OC` (configuration not stated), the growth was 78.2% (inactive).

Turning to `Nc1c(C(=O)Nc2cccc(Cl)c2Cl)sc2nc3c(cc12)C(=O)CCC3`, the growth is 96.6% (inactive).

Regarding `O=C(O)c1cccc(Br)c1`, the growth was 104% (inactive) and 98.8% (inactive).

As for `CCCCCC(=O)N1c2ccccc2NC2=C(C(=O)CC(c3ccc(OC)c(OC)c3)C2)C1c1ccc(C(F)(F)F)cc1` (configuration not stated), the growth was 45.4% (inactive).

On to `N#Cc1c(NC(=O)c2cccc(Br)c2)sc2c1CCCC2`, for which the growth is 62.4% (inactive).

As for `O=C(Nc1nc2cc(C(=O)N3CCN(C(c4ccccc4)c4ccccc4)CC3)ccc2o1)c1ccc(NC2CCCCC2)c([N+](=O)[O-])c1`, the growth was 82% (inactive).

Take `OCc1ncc(-c2ccccc2)s1`: the growth is 91.1% (inactive).

For the compound `NNC(=O)/C(=C\c1ccc([N+](=O)[O-])cc1)CC(=O)c1ccc(Cl)c(Cl)c1`, the growth was 98.9% (inactive).

Consider `N#Cc1ccc(NC(=O)Nc2cccc(C#N)c2)cc1`, for which the growth is 68.6% (inactive).

With `N#CCCN1CCN(CCC#N)C1=S`, the growth was 129% (inactive).

Consider `COc1cc(-c2nc3occn3c2-c2ccnc(NCCNS(=O)(=O)c3ccc(Cl)cc3)n2)ccc1F`, for which the growth is 100% (inactive).

In the case of `C=CCNc1nnc(C)s1`, the growth is 139% (inactive).

Take `CC(C)OCc1cc(CN2CCN(c3cccc(Cl)c3)CC2)c(O)c2ncccc12`: the growth is -46% (active).

For the compound `O=C(N/N=C/c1ccc(Cl)cc1Cl)c1ccccc1Nc1cccc(C(F)(F)F)c1`, the growth was 85.7% (inactive).

Take `CCOc1ccc2cc(-c3nn(CC4CCN(C)CC4)c4ncnc(N)c34)ccc2c1`: the growth is 96.7% (inactive) and 54.3% (inactive).

As to `COc1ccc(/C=C/C(=O)/C=C(/C=C/c2ccc(OC)c(OC)c2)OB(F)F)cc1OC`, the growth was 19.7% (inactive).

As to `COc1ccccc1NC(=O)c1sc2nc3c(cc2c1N)C(=O)CCC3`, the growth was 98.6% (inactive).

On to `CCOC(=O)c1cc(C(=O)c2ccc(OC)c(OC)c2)n2ccncc12`, for which the growth is 92% (inactive).

As for `COc1ccc(/C=C\c2cc(OC)c(OC)c(OC)c2)c(NS(=O)(=O)c2ccc(C(C)(C)C)cc2)c1O`, the growth is 6.05% (active).

Take `N#CC1CCc2c(c(-c3cn[nH]c3C(F)(F)F)nc3c(F)cc4[nH]ncc4c23)C1` (configuration not stated): the growth is 47% (inactive).

On to `COc1cc(/C=C/c2ccccc2)cc(OC)c1`, for which the growth was 96.2% (inactive).

For the compound `Cc1cc(O)c(C(C)C)cc1S(=O)(=O)O` (tested in a mixture with another compound), the growth is 84.2% (inactive) and -0.846% (active) and 104% (inactive).

`CN(C)CCNc1cc(-c2ccccc2)nc2ccccc12`: the growth is -17.7% (active).

Consider `COc1ccc2sc3c(NCCCN(C)C)nc4ccccc4c3c(=O)c2c1`, for which the growth is 38.7% (inactive).

Turning to `CCOC(=O)c1cc(CC)sc1NC(=O)CC(C)=O`, the growth is 51.4% (inactive).

With `CCN(CC)CCNC(=O)n1cc(-c2ccncc2)c(-c2cc(Cl)cc(OC)c2)n1`, the growth was 78% (inactive).

In the case of `O=CC1(C2(C=O)c3ccccc3-c3ccccc32)c2ccccc2-c2ccccc21`, the growth is -52.3% (active).

On to `O=C1NCC(Nc2ccc(Br)cc2Cl)C(=O)N1` (configuration not stated), for which the growth is 108% (inactive).

On to `CN1CCN(c2nc(-c3cccc4ccccc34)nc3sc4c(c23)CCCCCC4)CC1`, for which the growth was 91.6% (inactive).

For `COc1ccc(-c2nc3c(c(-c4ccccc4)nn3-c3ccccc3)c(-c3ccc(N4CCOCC4)cc3)c2C#N)cc1`, the growth was 101% (inactive).

As to `C=CC(=O)N1CCC[C@H](n2c(=O)n(-c3ccc(Oc4ccccc4)cc3)c3c(N)ncnc32)C1`, the growth is 92.4% (inactive).

As to `C=C(C)[C@@H]1CC[C@]2(C=O)CC[C@]3(C)[C@H](CC[C@@H]4[C@@]5(C)CCCNC(C)(C)[C@@H]5CC[C@]43C)[C@@H]12`, the growth was 7.59% (active).

With `O=C1CC(=O)N(C(=O)c2nn(-c3ccc(Cl)cc3)cc2O)N1`, the growth was 4.53% (active).

Consider `N#Cc1c(Nc2ccccc2)nn2cc(-c3nc4ccccc4s3)c(N)nc12`, for which the growth was 100% (inactive).

For `CCOc1ccc2sc(NS(=O)(=O)c3ccc(N)cc3)nc2c1`, the growth is 94.7% (inactive).

Take `CNc1ccc2nc3ccc(=[N+](C)C)cc-3sc2c1`: the growth was -22.9% (active) and 5.72% (active).

On to `Cc1cc(OCc2ccc(C(F)(F)F)cc2)c2c(c1)C(=O)C=C(NCCN1CCCC1)C2=O`, for which the growth was 96.6% (inactive).

In the case of `COc1cc2nc3c(=O)n(-c4ccc(C#N)cc4)cnn3c(=O)c2cc1OC`, the growth was 92.1% (inactive).

On to `CN(C)c1ccc(Cc2ccc(N(C)C)cc2Cl)c(Cl)c1`, for which the growth was 5.92% (active).

With `O=C1CC23OC4ON=C(Br)C4C2C(O)c2ccccc2N13` (configuration not stated), the growth was 102% (inactive).

Turning to `COc1cccc([C@H]2c3[nH]c4ccccc4c3C[C@H]3C(=O)N(CCCCCCC(=O)NO)CC(=O)N23)c1`, the growth was 31% (inactive).

On to `CCOC(=O)c1ccc(NC(=O)c2nc(-c3cc(OC)c(OC)c(OC)c3)n(-c3ccc(Cl)cc3)n2)cc1`, for which the growth is 77.3% (inactive).

For `Cc1cc(-c2cc(C)c(N)cc2C)c(C)cc1N`, the growth was 90.2% (inactive).

Regarding `CCOC(=O)C(CCC#N)(CCC#N)C(=O)OCC`, the growth is 103% (inactive).

On to `Cc1[nH]c2ccc(F)cc2c1CCNC(=O)C1CCN(C(=O)c2ccccc2)C1` (configuration not stated), for which the growth is 107% [25 µM] (inactive).

Regarding `COc1cccc(C2C3=C(COC3=O)N(CCO)c3cc(OC)ccc32)c1` (configuration not stated), the growth is -25.9% (active).

Consider `COc1ccc2c(c1)O/C(=C/c1ccc(OCC(=O)c3ccccc3)cc1)C2=O`, for which the growth was 88.7% (inactive).

For the compound `CN1CCN(CCOc2cc(OC3CCOCC3)c3c(Nc4c(Cl)ccc5c4OCO5)ncnc3c2)CC1`, the growth was 101% (inactive).

In the case of `O=C(Nc1cccc(Cl)c1)Nc1cc(C(F)(F)F)ccc1Cl`, the growth is -6.22% (active).

`CC(=O)N1N=C(c2cccc(Nc3ccncc3)c2)CC1c1ccccc1` (configuration not stated): the growth was 78.9% (inactive).

Regarding `CN(C)CCCC1(c2ccc(F)cc2)OCc2cc(-c3cncc4ccccc34)ccc21` (configuration not stated), the growth was 10.7% (inactive).

With `CCOc1ccccc1/C=N\N=C(\N)N/N=C/c1ccccc1OCC`, the growth is -7.32% (active).

Take `N#CCCN(CCO)c1ccccc1`: the growth was 89.9% (inactive).

For the compound `Cc1n(Cc2ccc3ccccc3n2)cc[n+]1Cc1ccc2ccccc2c1`, the growth was -32.9% (active).

Consider `CC(=O)c1nc(Nc2ccc(C)cc2)sc1C`, for which the growth was 101% (inactive).

With `Cc1cc(N=Nc2ccc(C)c(N=Nc3cc(C)c(N)cc3N)c2)c(N)cc1N`, the growth is 99.9% (inactive) and 82.5% (inactive).

On to `O=C(Nc1ccc(-c2nc(N3CCOCC3)c3cccn3n2)cc1)Nc1cccnc1`, for which the growth was 12% (inactive).

As to `Nc1nc(-c2ccccc2)nc(N)c1N=O`, the growth was 18.8% (inactive).

In the case of `N#CC1=C(N)Oc2c(sc3c(F)cccc23)C1c1ccc(F)cc1` (configuration not stated), the growth is 5.96% (active).

Take `C=C(C)[C@@H]1CC[C@]2(CO)CC[C@]3(C)[C@H](CC[C@@H]4[C@@]5(C)C=C(C#N)C(=O)C(C)(C)[C@@H]5CC[C@]43C)[C@@H]12`: the growth was -26.1% (active).

For `O=C1NC(=O)N(Cc2ccccc2)CC1Br` (configuration not stated), the growth is 56.4% (inactive).

Turning to `CCCCN1C(=O)/C(=c2\sc3n(c2=O)C2C(NN=3)N(CC)C(=O)N2CC)c2ccccc21` (configuration not stated), the growth is -52.2% (active).

Take `CCc1ccc(CCCC(=O)O)cc1`: the growth is 98.8% (inactive).

On to `O=C1/C(=C/c2ccc(-c3ccc(Br)cc3)o2)SC(=S)N1CCc1ccc(O)cc1`, for which the growth is 44.3% (inactive).

As to `C[C@H](c1nc2ccc(N)cc2[nH]1)[C@H]1CC[C@H]2[C@@H]3CCC4=CC(=O)CC[C@]4(C)[C@H]3CC[C@]12C`, the growth was -50.2% (active).

Turning to `Cc1ccc(-c2cc(-c3ccc(Cl)cc3)nc(NC(=O)c3cccnc3)n2)cc1`, the growth was 110% (inactive).

Take `C=CC[N+]1(CCO)CCN=C1CCCCCCCCCCCCC` (configuration not stated): the growth was -31.8% (active).

With `CCN1C(=O)N(CC)C2Nn3c(s/c(=C4\C(=O)N(C)c5ccccc54)c3=O)=NC21` (configuration not stated), the growth is 21.1% (inactive).

Turning to `CNC(=S)Sc1ccc([N+](=O)[O-])cc1[N+](=O)[O-]`, the growth is -14.6% (active).

As to `CCOC(=O)C1=CC(=O)CC(C)(C)O1`, the growth was 53.2% (inactive) and 69.6% (inactive).

`COc1ccc(CN2c3ccccc3Sc3ccccc32)cc1O`: the growth was 21.1% (inactive).

On to `COc1ccc(C(=O)n2nc(CC(=O)NCc3ccccc3)nc2N)cc1`, for which the growth was 91.9% (inactive).

On to `COc1cc(NC(=O)CCl)ccc(=O)c1`, for which the growth is 77.1% (inactive).

For the origin of these results see PubChem BioAssay (NCI).
